In PubChem BioAssay (Tox21):
Values without a mark were called inactive. Results filed as inconclusive are left out. Entries that show only a call come without a potency. The source made the active and inactive calls. Unless noted, calls come from the whole dose curve; as a rule, active = well fitted curve in the direction sought with a large enough effect in the repeat runs; inconclusive = weak or mixed curves; inactive = no such curve, though single readings can be large; an effect the other way counts as inactive or inconclusive.

Assays:
[1] = qHTS assay to identify small molecule agonists or antagonists of the thyroid stimulating hormone receptor (TSHR) signaling pathway - wild type cell line counter screen (AID 1259384; calls by dose curve)
How it was run: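 Wild-type HEK293 cells were plated 18 h at 37 C/5% CO2, pin-dosed with compound plus Ro20-1724 medium, held 30 min at room temperature, then given cAMP-d2 and anti-cAMP-cryptate; fluorescence was read after 1 h. Fifteen concentrations, triplicate.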

[2] = molecular target: Thyrotropin receptor (Homo sapiens) (UniProt P16473); experiment: qHTS assay to identify small molecule antagonists of the thyroid stimulating hormone receptor (TSHR) signaling pathway (AID 1259385; calls by dose curve; note: nearly all actives have a fitted effect of over 20% in size)
Sequence of Thyrotropin receptor (Homo sapiens) (P16473 whole entry, looked up): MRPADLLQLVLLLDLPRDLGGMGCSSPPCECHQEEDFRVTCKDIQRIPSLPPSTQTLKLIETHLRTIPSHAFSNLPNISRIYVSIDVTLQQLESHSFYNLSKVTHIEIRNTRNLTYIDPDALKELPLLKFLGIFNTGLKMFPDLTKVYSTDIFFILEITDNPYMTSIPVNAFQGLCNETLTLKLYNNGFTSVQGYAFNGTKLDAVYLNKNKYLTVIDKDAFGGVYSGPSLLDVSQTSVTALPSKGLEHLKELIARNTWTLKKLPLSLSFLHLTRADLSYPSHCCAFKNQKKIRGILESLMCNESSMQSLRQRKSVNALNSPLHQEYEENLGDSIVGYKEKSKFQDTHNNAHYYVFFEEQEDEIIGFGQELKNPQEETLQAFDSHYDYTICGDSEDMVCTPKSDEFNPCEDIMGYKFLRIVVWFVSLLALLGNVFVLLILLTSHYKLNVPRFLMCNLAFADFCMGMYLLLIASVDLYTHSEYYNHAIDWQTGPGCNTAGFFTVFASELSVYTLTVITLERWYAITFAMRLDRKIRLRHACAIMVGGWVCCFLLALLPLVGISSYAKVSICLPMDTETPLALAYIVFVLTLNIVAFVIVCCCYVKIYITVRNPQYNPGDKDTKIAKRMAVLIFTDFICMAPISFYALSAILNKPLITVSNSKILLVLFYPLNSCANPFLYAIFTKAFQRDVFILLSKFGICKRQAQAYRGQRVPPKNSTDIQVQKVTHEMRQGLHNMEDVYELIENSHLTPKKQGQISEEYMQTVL
How it was run: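 TSHR-HEK293 cells were plated and held 18 h at 37C/5% CO2, then given compound plus Ro20-1724 and stimulated with TSH at 1.5 ng/mL final. After 30 min at room temperature, cAMP was detected with cAMP-d2/anti-cAMP-cryptate (1 h) by fluorescence.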

[3] = qHTS assay to identify small molecule agonists of the estrogen receptor alpha (ER-alpha) signaling pathway in the presence of an antagonist - cell viability counter screen (AID 1259386);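 note: series mostly up to about 92 µM; cells exposed to compounds for 22 h at 37 °C before the viability read; nearly all actives have a fitted effect of over 30% in size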
How it was run: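 VM7Luc4E2 cells (endogenous full-length ER-alpha, 4×ERE-luciferase) were held 5 days in phenol red-free medium with 10% charcoal-stripped FBS, plated, then given 10.0nM ICI-182,780 and compounds at 15 concentrations for 22hr at 37C; viability read by CellTiter-Fluor fluorescence.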

[4] = molecular target: Progesterone receptor (Homo sapiens) (UniProt P06401); experiment: qHTS assay to identify small molecule agonists of the progesterone receptor (PR) signaling pathway (AID 1346784; calls by dose curve; note: nearly all actives have a fitted effect of over 30% in size)
Sequence of Progesterone receptor (Homo sapiens) (P06401 whole entry, looked up): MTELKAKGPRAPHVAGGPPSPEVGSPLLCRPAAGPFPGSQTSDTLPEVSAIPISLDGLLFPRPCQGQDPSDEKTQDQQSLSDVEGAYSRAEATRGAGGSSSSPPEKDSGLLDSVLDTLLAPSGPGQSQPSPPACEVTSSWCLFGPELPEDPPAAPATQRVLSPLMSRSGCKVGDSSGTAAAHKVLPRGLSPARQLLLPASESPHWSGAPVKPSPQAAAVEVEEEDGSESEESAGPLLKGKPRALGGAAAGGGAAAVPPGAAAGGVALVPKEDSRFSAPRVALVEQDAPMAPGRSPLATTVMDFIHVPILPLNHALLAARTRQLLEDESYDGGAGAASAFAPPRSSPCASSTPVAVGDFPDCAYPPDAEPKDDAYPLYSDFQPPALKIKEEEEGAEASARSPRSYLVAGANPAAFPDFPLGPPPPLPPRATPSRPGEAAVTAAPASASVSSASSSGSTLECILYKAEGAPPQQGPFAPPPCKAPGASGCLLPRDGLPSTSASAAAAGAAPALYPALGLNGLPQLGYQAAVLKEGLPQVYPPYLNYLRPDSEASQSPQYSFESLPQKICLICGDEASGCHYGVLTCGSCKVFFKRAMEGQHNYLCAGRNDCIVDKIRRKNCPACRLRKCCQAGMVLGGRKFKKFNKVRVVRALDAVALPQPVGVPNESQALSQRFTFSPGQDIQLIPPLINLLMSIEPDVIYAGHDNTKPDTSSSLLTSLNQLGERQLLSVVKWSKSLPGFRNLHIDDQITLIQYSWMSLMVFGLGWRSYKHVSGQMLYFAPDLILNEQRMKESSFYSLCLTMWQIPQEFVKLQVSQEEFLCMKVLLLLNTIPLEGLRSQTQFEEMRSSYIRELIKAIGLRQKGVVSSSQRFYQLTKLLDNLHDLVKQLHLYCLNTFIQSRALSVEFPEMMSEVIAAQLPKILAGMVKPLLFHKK
How it was run: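 Fluorescence from LiveBLAzer B/G FRET substrate cleavage (2 hr, RT) reported PR activation in PR-UAS-bla HEK 293T cells treated 16 hr at 37C/5% CO2 with compounds; medium contained 2% charcoal-stripped FBS.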

[5] = molecular target: Progesterone receptor (Homo sapiens) (UniProt P06401); experiment: qHTS assay to identify small molecule antagonists of the progesterone receptor (PR) signaling pathway (AID 1346795; active = well fitted inhibition curve with a large enough effect in the signal ratio in the repeat runs, not every such curve was filed as active; the % refers to the signal ratio; note: potency is the fitted concentration of half-maximal effect)
How it was run: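 Fluorescence intensity measured 2 hr after adding beta-lactamase FRET substrate to PR-UAS-bla HEK293T cells that had been co-treated 16 hr with compound and 1 nM R5020 (final concentration) in 2% charcoal-stripped FBS.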

[6] = qHTS assay to identify small molecule antagonists of the progesterone receptor (PR) signaling pathway - cell viability counter screen (AID 1346798); note: series mostly up to about 92 µM; nearly all actives have a fitted effect of over 50% in size
How it was run: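 CellTiter-Glo luminescence; PR-UAS-bla HEK293T, 3,000 cells/well; compound + R5020, 16 hr, 37C/5% CO2; 30 min RT before read.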

[7] = qHTS assay to identify small molecule agonists of the progesterone receptor (PR) signaling pathway - cell viability counter screen (AID 1346799; calls by dose curve; note: nearly all actives have a fitted effect of over 45% in size)
How it was run: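 In parallel with the beta-lactamase readout, cytotoxicity toward PR-UAS-bla HEK293T cells was measured by CellTiter-Glo luminescence following 16 hr compound incubation in 2% charcoal-stripped FBS medium.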

[8] = qHTS assay to identify small molecule antagonists of the TGF-beta/Smad signaling pathway - cell viability counter screen (AID 1346824); note: nearly all actives have a fitted effect of over 50% in size
How it was run: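 SBE-bla HEK 293T cells were plated overnight at 37 C, then given compounds in DMSO plus TGF-beta1 (added as 0.25 ng/mL solution) for 5 hr. After the bla read, CellTiter-Glo was added to the same wells and luminescence read after 30 min at room temperature.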

[9] = qHTS assay to identify small molecule agonists of the TGF-beta/Smad signaling pathway - cell viability counter screen (AID 1346829); note: top concentration of the series differs between compounds; nearly all actives have a fitted effect of over 45% in size
How it was run: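 Same-well cytotoxicity: CellTiter-Glo added after the 2 hr room-temperature beta-lactamase substrate step, luminescence measured 30 min later; cells had 5 hr of compound at 37 C.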

[10] = qHTS assay to identify small molecule agonists of the TGF-beta/Smad signaling pathway (AID 1346859; active = well fitted activation curve with a large enough effect in the signal ratio in the repeat runs, not every such curve was filed as active; the % refers to the signal ratio; note: series mostly up to about 77 µM)
How it was run: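 After overnight seeding, SBE-bla HEK 293T cells are dosed with compounds in DMSO and kept 5 hr at 37 C, 5% CO2. LiveBLAzer-type FRET substrate is then applied for 2 hr at room temperature.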

[11] = molecular target: Thyrotropin-releasing hormone receptor (Homo sapiens) (UniProt P34981); experiment: qHTS assay to identify small molecule antagonists of the thyrotropin-releasing hormone receptor (TRHR) signaling pathway (AID 1346877; active = well fitted inhibition curve with a large enough effect in the repeat runs, not every such curve was filed as active; note: series mostly up to about 51 µM)
Sequence of Thyrotropin-releasing hormone receptor (Homo sapiens) (P34981 whole entry, looked up): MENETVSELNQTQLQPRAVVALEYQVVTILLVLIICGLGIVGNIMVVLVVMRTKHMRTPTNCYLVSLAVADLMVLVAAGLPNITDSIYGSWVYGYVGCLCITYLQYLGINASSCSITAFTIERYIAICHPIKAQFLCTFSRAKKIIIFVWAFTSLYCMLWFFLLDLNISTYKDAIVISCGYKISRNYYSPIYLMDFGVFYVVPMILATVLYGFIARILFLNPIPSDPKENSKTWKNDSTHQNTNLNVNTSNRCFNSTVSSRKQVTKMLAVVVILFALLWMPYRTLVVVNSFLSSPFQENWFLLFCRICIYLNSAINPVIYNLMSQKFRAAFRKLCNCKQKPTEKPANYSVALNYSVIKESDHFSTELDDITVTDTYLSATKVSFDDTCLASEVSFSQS
How it was run: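 TRHR-expressing HEK293 cells were seeded, cultured 18 h at 37 °C, then loaded with calcium dye for 2 h. Compounds were pre-incubated 5 min at room temperature before 1 nM TRH (final) was added, and kinetic fluorescence was recorded for 3 min.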

[12] = molecular target: Thyrotropin-releasing hormone receptor (Homo sapiens) (UniProt P34981); experiment: qHTS assay to identify small molecule agonists of the thyrotropin-releasing hormone receptor (TRHR) signaling pathway (AID 1346891; calls by dose curve; note: series mostly up to about 58 µM)
How it was run: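 Compounds were tested as agonists at 15 concentrations, in triplicate, on TRHR-Hek293 cells; calcium-sensitive dye fluorescence was recorded for 3 min following addition.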

[13] = Human pregnane X receptor (PXR) small molecule agonists, qHTS cell viability counter screen (AID 1346977); note: nearly all actives have a fitted effect of over 50% in size
How it was run: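 Viability counter screen: CellTiter-Fluor signal in PXR-Luc HepG2 cells, 24hr compound exposure, 37C, 5% CO2.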

[14] = Caspase-3/7 induction in HepG2 cells by small molecules, qHTS assay (AID 1346978); note: nearly all actives have a fitted effect of over 15% in size
How it was run: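 Wild-type HepG2 cells (2,000/well) were settled 5 h at 37 C, 5% CO2, then exposed to compounds in DMSO for 17 h. Caspase-3/7 activity was read by luminescence 30 min after adding Caspase-Glo 3/7 reagent at room temperature.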

[15] = Caspase-3/7 induction in HepG2 cells by small molecules, qHTS cell viability counter screen (AID 1346981); note: series mostly up to about 92 µM; nearly all actives have a fitted effect of over 30% in size
How it was run: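 Wild-type HepG2 cells (2,000/well) were allowed to settle for 5 hr at 37 C, 5% CO2, then dosed with compounds in DMSO by pin transfer. After 16 hr at 37 C, CellTiter-Fluor was added and fluorescence read 1 hr later.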

[16] = molecular target: Nuclear receptor subfamily 1 group I member 2 (Homo sapiens) (UniProt O75469); experiment: Human pregnane X receptor (PXR) small molecule agonists, qHTS assay (AID 1346982); note: nearly all actives have a fitted effect of over 35% in size; note: potency is the fitted concentration of half-maximal effect
Sequence of Nuclear receptor subfamily 1 group I member 2 (Homo sapiens) (O75469 whole entry, looked up): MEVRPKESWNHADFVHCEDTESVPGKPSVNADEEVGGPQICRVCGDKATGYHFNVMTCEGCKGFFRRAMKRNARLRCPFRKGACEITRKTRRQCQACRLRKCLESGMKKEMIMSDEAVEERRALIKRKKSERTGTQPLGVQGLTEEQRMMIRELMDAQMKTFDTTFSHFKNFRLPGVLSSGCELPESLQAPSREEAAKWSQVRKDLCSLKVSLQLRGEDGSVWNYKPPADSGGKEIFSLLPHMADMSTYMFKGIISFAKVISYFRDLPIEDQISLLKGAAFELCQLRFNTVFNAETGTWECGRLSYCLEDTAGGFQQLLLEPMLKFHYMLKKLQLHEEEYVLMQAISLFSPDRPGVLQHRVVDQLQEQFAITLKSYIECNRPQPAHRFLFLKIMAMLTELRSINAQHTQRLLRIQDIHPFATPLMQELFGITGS
How it was run: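 PXR-Luc HepG2 cells (CYP3A4 promoter-driven luciferase) were seeded in medium with 5% charcoal-stripped FBS, left 5 hr at 37 C, then exposed to compounds in DMSO for 24 hr. Luminescence was read after ONE-Glo addition.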

[17] = Caspase-3/7 induction in CHO-K1 cells by small molecules, qHTS cell viability counter screen (AID 1346979); note: nearly all actives have a fitted effect of over 35% in size
How it was run: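 Viability readout by fluorescence (CellTiter-Fluor) on wild-type CHO-K1 cells exposed for 16hr at 37C and 5% CO2 to compounds delivered in DMSO; reagent incubated 1hr before reading.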

[18] = Caspase-3/7 induction in CHO-K1 cells by small molecules, qHTS assay (AID 1346980); note: nearly all actives have a fitted effect of over 15% in size
How it was run: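 Wild-type cells were seeded at 1,500 per well and settled 5 hr at 37 C, 5% CO2, then exposed to DMSO-dissolved compounds for 17 hr. Caspase-Glo 3/7 reagent was added, and luminescence was read after 30min at room temperature.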

[19] = molecular target: Nuclear receptor subfamily 1 group I member 2 (Rattus norvegicus) (UniProt Q9R1A7); experiment: Rat pregnane X receptor (rPXR) activation by small molecules, qHTS assay (AID 1346983); conditions: rPXR luciferase reporter cells, One-Glo luminescence, 24 h; max activation: hits give high values; note: nearly all actives have a fitted effect of over 20% in size
Sequence of Nuclear receptor subfamily 1 group I member 2 (Rattus norvegicus) (Q9R1A7 whole entry, looked up): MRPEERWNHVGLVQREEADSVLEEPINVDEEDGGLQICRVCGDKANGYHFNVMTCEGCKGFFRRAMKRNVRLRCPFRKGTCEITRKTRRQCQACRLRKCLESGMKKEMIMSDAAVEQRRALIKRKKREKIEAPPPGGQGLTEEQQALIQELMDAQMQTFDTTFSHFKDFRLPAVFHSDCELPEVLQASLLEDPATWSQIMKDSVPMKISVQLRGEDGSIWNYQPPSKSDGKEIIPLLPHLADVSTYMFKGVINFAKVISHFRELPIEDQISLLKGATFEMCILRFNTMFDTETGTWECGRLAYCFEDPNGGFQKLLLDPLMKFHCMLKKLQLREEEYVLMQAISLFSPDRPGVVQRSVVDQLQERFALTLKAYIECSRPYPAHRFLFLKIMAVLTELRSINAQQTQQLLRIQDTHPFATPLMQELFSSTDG
How it was run: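 Cell-based rPXR luciferase reporter assay, 2,000 cells per well, rested 5hr at 37 C before compound addition in DMSO, then 24 hr at 37 C. One-Glo reagent was added and luminescence read after 30 min at room temperature.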

Row | Structure (SMILES) | outcome [1] | outcome [2] | Potency [3] | Potency [4] | Potency [5] | Potency [6] | Potency [7] | outcome [8] | outcome [9] | outcome [10] | outcome [11] | outcome [12] | Potency [13] | outcome [14] | Potency [15] | Potency [16] | Potency [17] | outcome [18] | max activation [19] [%]
1 | C=C[C@@H](C)CCC=C(C)C | inactive | inactive | inactive | inactive | inactive | inactive | inactive | inactive | inactive | inactive | inactive | inactive | inactive | inactive | inactive | inactive |  |  | 
2 | NS(=O)(=O)c1cc2c(cc1Cl)NC(CC1CCCC1)NS2(=O)=O (configuration not stated) | inactive | inactive | inactive | inactive | inactive | inactive | inactive | inactive | inactive |  | inactive | inactive | inactive | inactive | inactive | inactive | inactive | inactive | -1.01
3 | O=C1c2ccccc2-c2ccccc21 | inactive | inactive | inactive | inactive | inactive | inactive | inactive | inactive | inactive | inactive | inactive | inactive | inactive | inactive | inactive | inactive | inactive | inactive | 
4 | O=C1NC2NC(=O)NC2N1 (configuration not stated) | inactive | inactive | inactive | inactive | inactive | inactive | inactive | inactive | inactive | inactive | inactive | inactive | inactive | inactive | inactive | inactive | inactive |  | 
5 | O=C(CN1CCN(Cc2ccc3c(c2)OCO3)CC1)N1c2ccccc2Sc2ccccc21 | inactive | inactive | inactive | inactive | inactive | inactive | inactive | inactive | inactive | inactive | inactive | inactive | inactive | inactive |  | 11.9 µM (active) | inactive | inactive | 6.39
6 | CN[C@@H]1[C@@H](O)[C@@H](O[C@@H]2[C@H](O)[C@H](O[C@H]3OC(CN)=CC[C@H]3N)[C@@H](N)C[C@H]2N)OCC1(C)O (some centres not stated) | inactive | inactive | inactive | inactive | inactive | inactive | inactive | inactive |  |  |  |  | inactive | inactive |  |  | inactive | inactive | 
7 | CN(C1CCCCC1)S(=O)(=O)c1ccccc1N | inactive | inactive | inactive | inactive | 17.2 µM (active) | inactive | inactive | inactive | inactive | inactive | inactive | inactive | inactive | inactive |  | 27.3 µM (active) |  | inactive | 
8 | CCC(=O)OCCC(C)CCC=C(C)C (configuration not stated) | inactive | inactive | inactive | inactive | inactive | inactive | inactive | inactive | inactive | inactive |  |  | inactive | inactive | inactive | inactive | inactive | inactive | 
9 | c1ccccc1 | inactive | inactive | inactive |  | inactive |  | inactive | inactive | inactive | inactive | inactive | inactive | inactive | inactive |  |  |  |  | 
10 | CCCCC/C=C/CC(=O)OC | inactive | inactive | inactive | inactive |  | inactive | inactive | inactive | inactive | inactive |  |  | inactive | inactive |  | inactive | inactive |  | 
11 | O=S(=O)(O)c1cc(O)ccc1O | inactive | inactive | inactive | inactive | inactive |  | inactive | inactive | inactive | inactive | inactive | inactive | inactive | inactive | inactive |  | inactive | inactive | 
